From the supplement of paper PMC10037445
“And” between values parts separate entries of the source, which are not always exact repeats. Equal values may be shown once. In all, about 2,900 compounds were measured (“NF-kB SEAP reporter activity, fold change vs agonist alone”: median about 0.99, highest 2% from about 2.6 on). The list comes from a sample in which the highest values are over-represented; it also holds similar structures and randomly drawn compounds.

Columns and labels:
RAW-Dual [1] = experiment: NF-kB SEAP reporter activity, fold change vs agonist alone; higher = enhanced NF-kB activity; details: library stock concentration (final ~1000-fold dilution): 10 mM
Summary of the method: (§1)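 Library stock was pin-tooled at 50 nL into 384-well plates of RAW-Dual macrophages (50,000 cells/well, DMEM), followed 1 h later by a PRR agonist, and the cells were kept at 37 °C, 5% CO2. Supernatant collected after 20 hours was read for IRF by QuantiLuc luminescence and for NF-κB by QuantiBlue absorbance at 620 nm. Reporter activity is fold change over agonist-alone wells, and a well counted as cytotoxic when its IncuCyte confluency was below 70% of agonist controls in both mask sets.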

RAW-Dual [2] = experiment: NF-kB SEAP reporter activity, fold change vs agonist alone; cytotoxicity flag (confluency mask): not cytotoxic; higher = enhanced NF-kB activity
Summary of the method: as §1

RAW-Dual [3] = experiment: NF-kB SEAP reporter activity, fold change vs agonist alone; cytotoxicity flag (confluency mask): cytotoxic (confluency <70% of control); higher = enhanced NF-kB activity
Summary of the method: as §1

[4] = cytotoxicity flag (confluency mask): not cytotoxic, agonist: Imiquimod (TLR7) […]
[5] = cytotoxicity flag (confluency mask): not cytotoxic, agonist: MPLA (TLR4) […]
[6] = agonist: ODN 1826 (TLR9) 0.5 ug/mL
[7] = agonist: Pam2CSK4 (TLR2/6) 0.1 ug/mL
[8] = agonist: Pam3CSK4 (TLR2/1) 0.1 ug/mL

CCCS(=O)(=O)Nc1ccc(F)c(C(=O)c2c[nH]c3ncc(-c4ccc(Cl)cc4)cc23)c1F
NF-kB SEAP reporter activity (RAW-Dual [1]; [4]): 1.1 | NF-kB SEAP reporter activity (RAW-Dual [1]; [5]): 1.3

CCCS(=O)(=O)Nc1ccc(F)c(C(=O)c2c[nH]c3ncc(-c4ccc(Cl)cc4)cc23)c1F (library stock concentration (final ~1000-fold dilution): 10 mM)
NF-kB SEAP reporter activity (RAW-Dual [2]; agonist: LPS (TLR4) 0.1 ug/mL): 0.99 | NF-kB SEAP reporter activity (RAW-Dual [2]; [6]): 0.941 | NF-kB SEAP reporter activity (RAW-Dual [2]; [7]): 0.4 | NF-kB SEAP reporter activity (RAW-Dual [2]; [8]): 0.411

O=C(O)c1ccc(-c2c[nH]c3ncc(-c4ccccc4)cc23)cc1C1CCCC1
NF-kB SEAP reporter activity (RAW-Dual [1]; [4]): 0.374 | NF-kB SEAP reporter activity (RAW-Dual [1]; [5]): 1.16

CCN(C)S(=O)(=O)Nc1ccc(F)c(C(=O)c2c[nH]c3ncc(-c4cnc(C5CC5)nc4)cc23)c1F (library stock concentration (final ~1000-fold dilution): 10 mM)
NF-kB SEAP reporter activity (RAW-Dual [2]; agonist: LPS (TLR4) 0.1 ug/mL): 3.3 | NF-kB SEAP reporter activity (RAW-Dual [2]; [6]): 1.55 | NF-kB SEAP reporter activity (RAW-Dual [2]; [7]): 0.469 | NF-kB SEAP reporter activity (RAW-Dual [2]; [8]): 0.764

O=C(O)c1ccc(-c2c[nH]c3ncc(-c4ccccc4)cc23)cc1C1CCCC1 (library stock concentration (final ~1000-fold dilution): 10 mM)
NF-kB SEAP reporter activity (RAW-Dual [2]; agonist: LPS (TLR4) 0.1 ug/mL): 1.15 | NF-kB SEAP reporter activity (RAW-Dual [2]; [6]): 0.388 | NF-kB SEAP reporter activity (RAW-Dual [2]; [7]): 0.646 | NF-kB SEAP reporter activity (RAW-Dual [2]; [8]): 0.497

O=C(c1c(F)ccc(NS(=O)(=O)N2CCC(F)C2)c1F)c1c[nH]c2ncc(-c3cnc(C4CC4)nc3)cc12 (stereo not given) (library stock concentration (final ~1000-fold dilution): 10 mM)
NF-kB SEAP reporter activity (RAW-Dual [2]; agonist: LPS (TLR4) 0.1 ug/mL): 3.62 | NF-kB SEAP reporter activity (RAW-Dual [2]; [6]): 1.42 | NF-kB SEAP reporter activity (RAW-Dual [2]; [7]): 0.526 | NF-kB SEAP reporter activity (RAW-Dual [2]; [8]): 0.5

CCCS(=O)(=O)Nc1ccc(F)c(C(=O)c2c[nH]c3ncc(Cl)cc23)c1F
NF-kB SEAP reporter activity (RAW-Dual [1]; [4]): 0.891 | NF-kB SEAP reporter activity (RAW-Dual [1]; [5]): 1.34

CCNC(=O)Nc1ccc(-c2nc3c(c(N4CCOCC4C)n2)CCN(C2COC2)C3)cc1 (stereo not given) (library stock concentration (final ~1000-fold dilution): 10 mM)
NF-kB SEAP reporter activity (RAW-Dual [2]; agonist: LPS (TLR4) 0.1 ug/mL): 0.974 | NF-kB SEAP reporter activity (RAW-Dual [2]; [6]): 0.705 | NF-kB SEAP reporter activity (RAW-Dual [2]; [7]): 0.395 | NF-kB SEAP reporter activity (RAW-Dual [2]; [8]): 0.411

CCCS(=O)(=O)Nc1ccc(F)c(C(=O)c2c[nH]c3ncc(Cl)cc23)c1F (library stock concentration (final ~1000-fold dilution): 10 mM)
NF-kB SEAP reporter activity (RAW-Dual [2]; agonist: LPS (TLR4) 0.1 ug/mL): 1.48 | NF-kB SEAP reporter activity (RAW-Dual [2]; [6]): 0.781 | NF-kB SEAP reporter activity (RAW-Dual [2]; [7]): 0.389 | NF-kB SEAP reporter activity (RAW-Dual [2]; [8]): 0.505

COc1ccc(F)c(F)c1C(=O)c1cnc(NC2CCN(S(C)(=O)=O)CC2)nc1N (library stock concentration (final ~1000-fold dilution): 10 mM)
NF-kB SEAP reporter activity (RAW-Dual [2]; agonist: LPS (TLR4) 0.1 ug/mL): 0.194 | NF-kB SEAP reporter activity (RAW-Dual [2]; [6]): 0.985 | NF-kB SEAP reporter activity (RAW-Dual [2]; [7]): 0.0957 | NF-kB SEAP reporter activity (RAW-Dual [2]; [8]): 1.16

COc1ccc(F)c(F)c1C(=O)c1cnc(NC2CCN(S(C)(=O)=O)CC2)nc1N
NF-kB SEAP reporter activity (RAW-Dual [1]; [4]): 0.977 | NF-kB SEAP reporter activity (RAW-Dual [1]; [5]): 0.905

CCN(C)S(=O)(=O)Nc1ccc(F)c(C(=O)c2c[nH]c3ncc(-c4cnc(C5CC5)nc4)cc23)c1F
NF-kB SEAP reporter activity (RAW-Dual [1]; [4]): 1.24 | NF-kB SEAP reporter activity (RAW-Dual [1]; [5]): 1.62

O=C(c1c(F)ccc(NS(=O)(=O)N2CCC(F)C2)c1F)c1c[nH]c2ncc(-c3cnc(C4CC4)nc3)cc12 (stereo not given)
NF-kB SEAP reporter activity (RAW-Dual [1]; [4]): 1.12 | NF-kB SEAP reporter activity (RAW-Dual [1]; [5]): 1.52

CCNC(=O)Nc1ccc(-c2nc3c(c(N4CCOCC4C)n2)CCN(C2COC2)C3)cc1 (stereo not given)
NF-kB SEAP reporter activity (RAW-Dual [1]; [4]): 0.771 | NF-kB SEAP reporter activity (RAW-Dual [1]; [5]): 1.23

Cc1nc(NC(=O)N2CCCC2C(N)=O)sc1-c1csc(C(C)(C)C)n1 (stereo not given)
NF-kB SEAP reporter activity (RAW-Dual [1]; [4]): 1.01 | NF-kB SEAP reporter activity (RAW-Dual [1]; [5]): 0.941

Cc1nc(NC(=O)N2CCCC2C(N)=O)sc1-c1csc(C(C)(C)C)n1 (stereo not given) (library stock concentration (final ~1000-fold dilution): 10 mM)
NF-kB SEAP reporter activity (RAW-Dual [2]; agonist: LPS (TLR4) 0.1 ug/mL): 0.881 | NF-kB SEAP reporter activity (RAW-Dual [2]; [6]): 1.41 | NF-kB SEAP reporter activity (RAW-Dual [2]; [7]): 1.32 | NF-kB SEAP reporter activity (RAW-Dual [2]; [8]): 1

CC(C)N(CCCNC(=O)Nc1ccc(C(C)(C)C)cc1)CC1OC(n2ccc3c(N)ncnc32)C(O)C1O (stereo not given) (library stock concentration (final ~1000-fold dilution): 10 mM)
NF-kB SEAP reporter activity (RAW-Dual [2]; agonist: LPS (TLR4) 0.1 ug/mL): 0.953 | NF-kB SEAP reporter activity (RAW-Dual [2]; [6]): 1.05 | NF-kB SEAP reporter activity (RAW-Dual [2]; [7]): 0.991 | NF-kB SEAP reporter activity (RAW-Dual [2]; [8]): 1.14

CC(C)N(CCCNC(=O)Nc1ccc(C(C)(C)C)cc1)CC1OC(n2ccc3c(N)ncnc32)C(O)C1O (stereo not given)
NF-kB SEAP reporter activity (RAW-Dual [1]; [4]): 1.02 | NF-kB SEAP reporter activity (RAW-Dual [1]; [5]): 0.984

C=C(C)C1CCC2(C(=O)O)CCC3(C)C(CCC4C5(C)CCC(O)C(C)(C)C5CCC43C)C12 (stereo not given)
NF-kB SEAP reporter activity (RAW-Dual [1]; [4]): 1.04 | NF-kB SEAP reporter activity (RAW-Dual [1]; [5]): 1.1

C=C(C)C1CCC2(C(=O)O)CCC3(C)C(CCC4C5(C)CCC(O)C(C)(C)C5CCC43C)C12 (stereo not given) (library stock concentration (final ~1000-fold dilution): 10 mM)
NF-kB SEAP reporter activity (RAW-Dual [2]; agonist: LPS (TLR4) 0.1 ug/mL): 1.45 | NF-kB SEAP reporter activity (RAW-Dual [2]; [6]): 0.913 | NF-kB SEAP reporter activity (RAW-Dual [2]; [7]): 0.832 | NF-kB SEAP reporter activity (RAW-Dual [2]; [8]): 1.14

O=C(NCCCNc1nc(Nc2cccc(NC(=O)N3CCCC3)c2)ncc1I)c1cccs1 (library stock concentration (final ~1000-fold dilution): 10 mM)
NF-kB SEAP reporter activity (RAW-Dual [3]; agonist: LPS (TLR4) 0.1 ug/mL): 0.329 and 0.35 | NF-kB SEAP reporter activity (RAW-Dual [3]; [6]): 0.729 and 1.48 | NF-kB SEAP reporter activity (RAW-Dual [3]; [7]): 0.0917 and 0.128 | NF-kB SEAP reporter activity (RAW-Dual [3]; [8]): 0.252 and 0.376

O=C(NCCCNc1nc(Nc2cccc(CN3CCOCC3)c2)ncc1C1CC1)C1CCC1 (library stock concentration (final ~1000-fold dilution): 10 mM)
NF-kB SEAP reporter activity (RAW-Dual [2]; agonist: LPS (TLR4) 0.1 ug/mL): 2.49 and 3.77 | NF-kB SEAP reporter activity (RAW-Dual [2]; [6]): 0.595 and 0.333 | NF-kB SEAP reporter activity (RAW-Dual [2]; [7]): 2.26 and 2.33 | NF-kB SEAP reporter activity (RAW-Dual [2]; [8]): 4.25 and 3.71

CN1CCc2cc(Nc3ncc(C4CC4)c(NCCCNC(=O)C4CCC4)n3)ccc2C1 (library stock concentration (final ~1000-fold dilution): 10 mM)
NF-kB SEAP reporter activity (RAW-Dual [3]; agonist: LPS (TLR4) 0.1 ug/mL): 0.23 | NF-kB SEAP reporter activity (RAW-Dual [3]; [6]): 0.207 | NF-kB SEAP reporter activity (RAW-Dual [3]; [7]): 0.0969 | NF-kB SEAP reporter activity (RAW-Dual [3]; [8]): 0.211

CN1CCc2cc(Nc3ncc(C4CC4)c(NCCCNC(=O)C4CCC4)n3)ccc2C1
NF-kB SEAP reporter activity (RAW-Dual [1]; cytotoxicity flag (confluency mask): cytotoxic (confluency <70% of control), agonist: Imiquimod (TLR7) […]): 0.243 | NF-kB SEAP reporter activity (RAW-Dual [1]; cytotoxicity flag (confluency mask): cytotoxic (confluency <70% of control), agonist: MPLA (TLR4) […]): 0.288

O=c1[nH]cnc2ccccc12 (library stock concentration (final ~1000-fold dilution): 10 mM)
NF-kB SEAP reporter activity (RAW-Dual [2]; agonist: LPS (TLR4) 0.1 ug/mL): 1.14 | NF-kB SEAP reporter activity (RAW-Dual [2]; [6]): 0.991 | NF-kB SEAP reporter activity (RAW-Dual [2]; [7]): 1.05 | NF-kB SEAP reporter activity (RAW-Dual [2]; [8]): 1.08

O=c1[nH]cnc2ccccc12
NF-kB SEAP reporter activity (RAW-Dual [1]; [4]): 0.847 | NF-kB SEAP reporter activity (RAW-Dual [1]; [5]): 0.983
